Measured values: PubChem BioAssay (NCI)
Compounds without any hit were thinned out: in the full panel of roughly 83,000, 20% have a hit.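 Method: cells in 96-well plates; compound added at one concentration; 48 h incubation; percent growth measured; values under 10 scored active.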 Unmarked numbers belong to inactive results. Active and inactive are the calls of the source.

How the values were obtained:
Experiment in all cases: NCI-60 one-dose screen, 48 h (100 = growth as untreated, 0 = no growth, -100 = all killed)
Conditions in all cases: 10 µM unless noted
NCI-H23 lung = tested on: NCI-H23 lung
NCI-H226 lung = tested on: NCI-H226 lung
NCI-H322M lung = tested on: NCI-H322M lung
HOP-62 NSCLC = tested on: HOP-62 NSCLC
NCI-H460 lung = tested on: NCI-H460 lung
HOP-92 NSCLC = tested on: HOP-92 NSCLC
NCI-H522 lung = tested on: NCI-H522 lung
A549/ATCC NSCLC = tested on: A549/ATCC NSCLC
786-0 renal = tested on: 786-0 renal
COLO 205 colon = tested on: COLO 205 colon
DU-145 prostate = tested on: DU-145 prostate
K-562 leukemia = tested on: K-562 leukemia
MALME-3M melanoma = tested on: MALME-3M melanoma
MDA-MB-231 breast = tested on: MDA-MB-231 breast
RXF 393 renal = tested on: RXF 393 renal
SF-268 CNS = tested on: SF-268 CNS
SF-295 CNS = tested on: SF-295 CNS
SF-539 CNS = tested on: SF-539 CNS
UACC-257 melanoma = tested on: UACC-257 melanoma
M14 melanoma = tested on: M14 melanoma

Compound | growth (NCI-H23 lung) | growth (NCI-H226 lung) | growth (NCI-H322M lung) | growth (HOP-62 NSCLC) | growth (NCI-H460 lung) | growth (HOP-92 NSCLC) | growth (NCI-H522 lung) | growth (A549/ATCC NSCLC) | growth (786-0 renal) | growth (COLO 205 colon) | growth (DU-145 prostate) | growth (K-562 leukemia) | growth (MALME-3M melanoma) | growth (MDA-MB-231 breast) | growth (RXF 393 renal) | growth (SF-268 CNS) | growth (SF-295 CNS) | growth (SF-539 CNS) | growth (UACC-257 melanoma) | growth (M14 melanoma)
O=C(N/N=C/c1ccc(B(O)O)s1)c1[nH]c2ccc(Br)cc2c1-c1ccccc1 | -94.9% (active) | -45.2% (active) | -79.1% (active) | -69.8% (active) | -76% (active) | -60.2% (active) | -83% (active) | -62.8% (active) | -66.2% (active) | -81.8% (active) | -56.4% (active) | 2.64% (active) | -96.2% (active) | -88.1% (active) | -94.3% (active) | -37.2% (active) | -98.1% (active) | -98.8% (active) | -77.4% (active) | -67.4% (active)
O=c1[nH]c2ccccc2cc1COc1ccc(Nc2nccc(-c3ccc(Cl)cc3)n2)cc1 | 95.9% | 103% | 107% | 87.1% | 103% | 97.7% | 89.1% | 101% | 88.2% | 116% | 89% | 95.2% | 105% | 105% | 91.8% | 105% | 90.8% | 91.6% | 107% | 107%
CCCCNC(=S)Nc1ccc(OCc2nc3ccc(Cl)cc3[nH]2)cc1 | 29.3% | 58.4% | 57% | 49.5% | 15.6% | -0.247% (active) | -57.5% (active) | 52.7% | 31.3% | 24.9% | 26.3% | 11.1% | 41.2% | 10.5% | -1.67% (active) | 48.3% | 67.6% | 28.4% | 56.9% | 39.1%
Cc1cc(C(NC(=O)CCCCCNc2cccc3c2C(=O)N(C2CCC(=O)CC2=O)C3=O)c2cccc(N(C)C)c2)c(O)c2ncccc12 (stereo not given) | 24% | -1.45% (active) | 13.7% | -22.6% (active) | 5.72% (active) | -10.4% (active) | 13% | 11.7% | 2.23% (active) | 7.54% (active) | 27.5% | 9.86% (active) | -11.8% (active) | -22.2% (active) | 32.1% | 20.5% | 2.01% (active) | 1.5% (active) | 1.91% (active) | -26.5% (active)
NS(=O)(=O)c1cccc(Nc2nc(SCC(=O)c3ccc(F)cc3)nc3ccccc23)c1 | 5.36% (active) | 15.3% | 22.9% | 5.89% (active) | 12.5% | 29% | -0.334% (active) | 28.1% | 26.1% | 26.4% | 9.74% (active) | 8.34% (active) | 10.6% | 7.12% (active) | 38.9% | 8.21% (active) | -5.65% (active) | 8.17% (active) | 14.4% | 23.3%
O=C(CSc1nc2c(c(=O)[nH]1)CCCC2)Nc1ccccc1C(=O)O | 99.9% | 101% | 102% | 104% | 120% | 117% | 83.8% | 103% | 103% | 124% | 110% | 95.8% | 96.7% | 109% | 108% | 106% | 100% | 97.9% | 109% | 108%
COc1cc(CNC(=O)[C@]23CCC(C)(C)CC2C2=CCC4[C@@]5(C)CCC(OC(C)=O)C(C)(C)C5CC[C@@]4(C)[C@]2(C)CC3)ccc1OCc1cn(-c2ccc(Cl)cc2Cl)nn1 (stereo not given in full) | 99% | 94.8% | 94.1% | 105% | 105% | 116% | 88.9% | 93.1% | 107% | 118% | 116% | 85.5% | 99% | 88.8% | 116% | 110% | 100% | 101% | 88.6% | 98.2%
